# About 3,200 (25%) of roughly 13,000 compounds showed an effect of 50% or more. This is one part of the list.
# Tested on: P. falciparum stage V gametocytes
# Design: BacTiter-Glo ATP luminescence viability of purified stage V gametocytes in 384-well plates, per cent inhibition versus DMSO
# Details: 48 h, 5 µM; inhibitor
row,Compound,% Inhibition [%]
1,COc1cccc(C2CCN(CCCCNC(=O)c3ccc(NC(=O)c4ccc(Cl)cc4)cc3)CC2)c1 [TCMDC-138312],21.15
2,CCN(CC)CCCNc1c2ccccc2nc2ccccc12.Cl [TCMDC-125517],76.48
3,O=C(Nc1ccc(-c2csc(-c3nc4ccccc4[nH]3)c2)cc1)Nc1ccsc1 [TCMDC-133207],-12.45
4,Cc1[nH]c(C)c(-c2ccc(OCc3ccccc3)cc2)c(=O)c1Br [TCMDC-138901],61.61
5,Cc1ccccc1CCNC(=O)c1ccc(N2CCN(c3ccncc3)CC2)nc1 [TCMDC-134588],6.86
6,Cc1ccc(NCc2cccc(F)c2)cc1S(=O)(=O)N[C@@H]1CCN(C#N)C1 [TCMDC-134125],-7.553
7,Cc1cc(C(=O)CN2C(=O)NC3(CCOc4ccccc43)C2=O)c(C)n1Cc1ccc(F)cc1 (stereo not shown) [TCMDC-125246],-0.05637
8,CC(Oc1cccc(Cl)c1)C(=O)N1CCc2ccccc21 (stereo not shown) [TCMDC-123685],-22.19
9,CN(c1cc(NC(=O)c2cccs2)ccn1)C1CCN(Cc2ccccc2)CC1 [TCMDC-135006],1.42
10,CCC(C(C)C)n1ccc2c3c(N)nc(N)nc3ccc21 (stereo not drawn) [TCMDC-137872],10.31
11,O=C(COc1ccc(Cl)c(Cl)c1)NCCCCCN1CCCN(C(=O)Nc2ccc(Cl)c(Cl)c2)CC1 [TCMDC-136292],72.04
12,CCCC1N=C(N)N=C(N)N1c1cccc([N+](=O)[O-])c1 (stereo not shown) [TCMDC-131299],-55.59
13,CCc1ccc(C2CCN(CCCCNC(=O)c3ccc(NC(=O)c4ccc(Cl)cc4)cc3)CC2)c(OC)c1 [TCMDC-138377],-11.09
14,O=C(/C=C/c1ccc(Cl)c(Cl)c1)NCCCCCN1CCCC(C(=O)Nc2ccc(F)c(Cl)c2)C1 (stereo not drawn) [TCMDC-136114],-6.866
15,COc1ccc(CCc2ccc(-c3c(C)[nH]c(C)c(Cl)c3=O)cc2)cc1OC [TCMDC-135789],86.31
16,COc1ccc2ncc(F)c(NC(=O)C3CCC(NCc4cc5cc(F)cc(F)c5[nH]4)CC3)c2n1 (stereo not shown) [TCMDC-136455],25.24
17,COc1c(C2CCN(CCN3CCC(CNC(=O)c4ccc(-c5ccc(C#N)cc5)cc4)CC3)CC2)ccc2c1CCCC2 [TCMDC-138859],105.9
18,COc1cccc(CCc2nc3c(N4CCC(Cc5ccccc5)CC4)cccc3n2CC2CNCCO2)c1 (stereo not shown) [TCMDC-133535],83.91
19,COc1ccc(C(=O)CCc2ccc(O)cc2)cc1 [TCMDC-124290],-50.17
20,COc1ccc(Cl)cc1N1CCN(CCCNC(=O)c2ccc(-c3nc4cc(Cl)c(C)cc4[nH]3)c(F)c2)CC1 [TCMDC-140030],-22.25
21,CC(C)C(=O)NC(c1ccc(Cl)cc1)c1ccc2cccnc2c1O (stereo not drawn) [TCMDC-124343],44.71
22,CCCCn1c(Sc2ccc(C#N)c([N+](=O)[O-])c2)nnc1-c1cc(OC)cc(OC)c1 [TCMDC-135578],32.96
23,Cc1c2ccncc2c(C)c2c1[nH]c1cc(Cc3ccccc3)c(O)cc12 [TCMDC-132053],89.31
24,CCc1cn2c3c(cc(C(=O)N[C@@H](Cc4ccccc4)[C@H](O)CNCc4ccccc4)cc13)N(C)S(=O)(=O)CC2 [TCMDC-135883],74.56

row,Compound,% Inhibition [%]
1,CCOC(=O)c1c(C)n(-c2ccc(Cl)cc2)c2ccc(OC(=O)C=Cc3ccccc3)cc12 [TCMDC-125715],-42.41
2,COc1ccc2nccc([C@@H](O)CN3CCC(NCCOc4cccc(F)c4F)CC3)c2c1 [TCMDC-140644],24.45
3,Cc1cccc2[nH]c(-c3ccc(-c4cccc(NC(=O)NCc5cccc(F)c5)c4)cc3)nc12 [TCMDC-133295],32.47
4,O=C(/C=C/c1ccc(C(F)(F)F)cc1)NCCCCCN1CCN(C(=O)Nc2ccc(F)c(Cl)c2)CC1 [TCMDC-136096],8.329
5,CN(C)CCOc1cccc(-c2cnc(N)c(-c3nc4ccc(S(C)(=O)=O)cc4[nH]3)c2)c1 [TCMDC-133722],17.79
6,O=C(Nc1cccnc1)c1ccc(-c2cc3ccncc3cc2OC2CCNCC2)s1 [TCMDC-134228],62.63
7,CCNc1cc(C(=O)N[C@@H](Cc2ccccc2)[C@H](O)CNC2(C(C)C)CCC2)cc(N2CCCCS2(=O)=O)c1 [TCMDC-135375],21.07
8,COc1cccc(C2(NC[C@@H](O)[C@H](Cc3ccccc3)NC(=O)c3ccccc3)CCCCC2)c1 [TCMDC-135740],7.84
9,Cc1ccc(Oc2ccc(NC(=O)CNc3ccccc3N3CCCC3=O)cc2)cc1 [TCMDC-125245],-23.96
10,COC(=O)c1ccc(CC(C)NCC(O)c2ccc(C(O)CNC(C)Cc3ccc(C(=O)OC)cc3)cc2)cc1 (stereo not shown) [TCMDC-131545],100.9
11,Cc1ccc(C)c(CN2CCC(CNC(=O)c3cc4ccc5cccnc5c4[nH]3)CC2)c1 [TCMDC-125280],17.56
12,Cc1nnc(N2C(=N)SC(=Cc3ccc(-c4ccc(OC(F)(F)F)cc4)o3)C2=O)s1 [TCMDC-124487],0.8925
13,CCNc1cc(C(=O)N[C@@H](Cc2ccccc2)[C@H](O)CNCc2ccc3c(c2)OCCO3)cc(N2CCCCS2(=O)=O)c1 [TCMDC-135189],-0.5627
14,O=C(Nc1cccc(CN2CCN(C(=O)c3cccc(F)c3)CC2)c1)c1cccs1 [TCMDC-136330],79.41
15,Oc1cc2ccccc2cc1CNC1CCCCC1 [TCMDC-131977],-28.97
16,Cn1cc(CN2CCC(CCOC(c3ccccc3)c3ccccc3)CC2)cn1 [TCMDC-136046],75.05
17,O=C(Nc1ccc(N2CCCCC2)c(Cl)c1)c1ncn[nH]1 [TCMDC-123528],3.564
18,CC(C)=CCc1c(-c2ccc(O)cc2O)oc2c3c(cc(O)c2c1=O)OC(C)(C)C=C3 [TCMDC-124149],26.1
19,c1ccc(CN2CCc3cc4nccc(N5CCNCC5)c4cc32)cc1 [TCMDC-140118],-20.01
20,COc1cc(Cc2cnc(N)nc2N)cc(OCCCCC2SC(=O)NC2=O)c1OC (stereo not shown) [TCMDC-137185],-7.728
21,NC1CCN(Cc2ccc(-c3ccc(-c4nc5ccccc5[nH]4)s3)cc2)C1 (stereo not shown) [TCMDC-133847],76.03
22,COc1ccc(NC(=O)Nc2cc(C)nc3cccnc23)cc1Cn1ccnc1 [TCMDC-140647],-24.24
23,Cc1cc(C)c(CON2C(N)=NC(N)=NC2(C)C)cc1C [TCMDC-131652],-5.978
24,COc1cc2nc(NCCn3cccn3)nc(NCCc3ccccc3)c2cc1OC [TCMDC-135472],50.26

row,Compound,% Inhibition [%]
1,Cc1[nH]c(C)c(-c2ccc(Oc3cccc(OC(F)(F)F)c3)cc2)c(=O)c1Cl [TCMDC-137389],30.57
2,CC(C)(C)COC(=O)c1ccc(NC(=O)N[C@@H](Cc2ccc(O)cc2)C(=O)NC2CCN(Cc3ccc(O)cc3)C2)cc1 (stereo partly drawn) [TCMDC-135356],-84.6
3,CC(C)C1CCc2nc(N)nc(N)c2C1 (stereo not shown) [TCMDC-137947],0.4281
4,FC(F)(F)c1ccc(CNCC2CCN(Cc3ccc4c(c3)OCO4)CC2)cc1 [TCMDC-141674],9.475
5,O=C(/C=C/c1ccc(Cl)cc1)NCCCCCN1CCC(C(=O)Nc2cccc(Cl)c2)CC1 [TCMDC-136119],-9.305
6,COc1ccc2nccc([C@@H](O)CN3CCC(NC(=O)C(c4cc5ccccc5s4)N4CC(C)OC(C)C4)CC3)c2c1 (stereo partly drawn) [TCMDC-140995],7.748
7,Cc1[nH]c(C)c(-c2ccc(C#Cc3ccc(F)cc3F)cc2)c(=O)c1Br [TCMDC-134692],64.24
8,COc1cc2c(cc1OC)CN(CCc1ccc(NC(=O)c3cc4cc(OC(F)(F)F)ccc4[nH]3)cc1)CC2 [TCMDC-138250],36.42
9,O=C(O)C(F)(F)F.OC1CCCN(Cc2ccc(-c3ccc(-c4nc5cc(F)ccc5[nH]4)cc3)cc2)C1 (stereo not drawn) [TCMDC-133833],-10.21
10,CC(CN(C)C)C(=O)Nc1ccc(-c2csc(-c3nc4ccccc4[nH]3)c2)cc1 (stereo not shown) [TCMDC-132390],44.44
11,Cc1cc(Nc2cccc(C(F)(F)F)c2)nc(N)n1 [TCMDC-124264],7.363
12,CCn1c(-c2nonc2N)nc2cnc(Oc3cccc(NC(=O)c4ccc(OCCCN5CCCCC5)cc4)c3)cc21 [TCMDC-135764],-4.348
13,CC1(C)N=C(N)N=C(N)N1O [TCMDC-131576],-2.875
14,COc1cccc(CCNCc2ccc(-c3cccc(CNC4CCCC4)c3)cc2)c1 [TCMDC-140493],66.56
15,CS(=O)(=O)Nc1cccc(-c2cnc3[nH]cc(-c4ccc(CN)cc4)c3c2)c1 [TCMDC-136218],33.32
16,COC(=O)C1=C(C)NC2=C(C(=O)CC(c3ccc(OC)c(OC)c3)C2)C1c1cccc(O)c1 (stereo not shown) [TCMDC-125609],17.77
17,Cc1cccc(C)c1CNc1cccc(-c2nc(C)c(C)[nH]2)c1 [TCMDC-133434],-88.3
18,CN1CCC(N2CCN(Cc3ccc(-c4cccc(-c5nc6ccccc6[nH]5)c4)cc3)CC2)CC1 [TCMDC-133881],56.17
19,CCOc1cc(O)c(-c2nc(N)ncc2-c2ccc3c(c2)OCCO3)cc1CC [TCMDC-125234],11.3
20,CCN(CC)CCN(Cc1ccc(-c2ccc(C(F)(F)F)cc2)cc1)C(=O)Cn1c(CCc2cccc(C#N)c2)nc(=O)c2ccccc21 [TCMDC-140980],54.63
21,CN(C)c1ccc(CN2CCC(NC(=O)c3ccc(-c4cccc(Cl)c4)s3)CC2)cc1 [TCMDC-134329],-64.24
22,COc1cccc(C(=O)OC2=C3CCC(=O)C3(C)CCC2=O)c1 (stereo not shown) [TCMDC-131633],39.81
